Data published in PubChem BioAssay (NCATS).
Inconclusive results are not listed. Entries that show only a call come without a potency. The source made the active and inactive calls. Calls come from the whole dose curve; as a rule, active = well fitted curve in the direction sought with a large enough effect; inconclusive = small, poorly fitted or top-dose-only effect, or another doubt; inactive = no such curve, though single readings can be large; an effect the other way counts as inactive or inconclusive.

What was measured:
[1] = biological target: Calcium and integrin-binding protein 1 (Homo sapiens) (UniProt Q99828); assay: Primary qHTS for Identification of Calcium Integrin Binding Protein 1 (CIB1) Competitor (AID 1508620);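 note: GST tagged CIB1 binding a fluorescein labelled alphaIIb integrin peptide tracer; top concentration of the series differs between compounds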
Sequence of Calcium and integrin-binding protein 1 (Homo sapiens) (Q99828 whole entry, looked up): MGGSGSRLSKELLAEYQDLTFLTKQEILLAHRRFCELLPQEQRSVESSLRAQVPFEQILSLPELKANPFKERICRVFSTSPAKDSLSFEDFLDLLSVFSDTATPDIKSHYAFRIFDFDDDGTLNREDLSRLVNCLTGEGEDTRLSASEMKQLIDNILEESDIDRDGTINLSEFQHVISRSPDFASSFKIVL
Method in brief: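 Fluorescence polarization competition: GST-tagged CIB1 (1 uM final) preincubated with compound 15 min at room temperature, then FITC-labelled alphaIIb peptide (100 nM final) added. After 15 min at room temperature, polarization read at Ex 480/Em 540.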

[2] = Primary qHTS for small molecule stabilizers of the endoplasmic reticulum resident proteome: Secreted ER Calcium Modulated Protein (SERCaMP) assay (AID 1508630)
Method in brief: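 The SH-SY5Y reporter protocol was run at 3 concentrations up to 38.3 uM (primary) or 11 concentrations (follow-up): 16 h compound, 100 nM thapsigargin for 4 h, then extracellular luciferase luminescence.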

| SMILES | Potency [1] | outcome [2] |
| --- | --- | --- |
| CC1(C)CC[C@]2(C(=O)O)CC[C@]3(C)C(=CCC4[C@@]5(C)CCC(O[C@@H]6OC[C@H](O)[C@H](O)[C@H]6O[C@@H]6O[C@H](CO)[C@@H](O)[C@H](O)[C@H]6O)[C@@](C)(CO)C5CC[C@]43C)[C@@H]2C1 (stereo partly drawn) | inactive |  |
| COc1cc(COC2OC(CO)C(O)C(O)C2O)cc(OC)c1O (stereo not drawn) | inactive |  |
| CC1OC(OC2C(O)C(C(=O)O)OC(OC3CCC4(C)C(CCC5(C)C4C=CC4=C6CC(C)(C)CC(O)C6(C)CCC45C)C3(C)C)C2OC2OCC(O)C(O)C2O)C(O)C(O)C1O (stereo not drawn) | inactive |  |
| CC(/C=C/C1(O)C(C)(C)CC(O)CC1(C)O)OC1OC(CO)C(O)C(O)C1O (stereo not drawn) | inactive |  |
| C=CC(C)(CC/C=C(\C)CC/C=C(\C)CC(O)/C=C(\C)C(=O)O)O[C@@H]1O[C@H](CO)[C@@H](O)[C@H](O)[C@H]1O[C@@H]1O[C@H](CO)[C@@H](O)[C@H](O)[C@H]1O (stereo partly drawn) | inactive |  |
| C=C1CCC(OC(C)=O)C2(C)CC3(O)OC(=O)C(C)=C3CC12 (stereo not drawn) | inactive |  |
| CC(=O)OCC1=C[C@H](O)[C@@H]2C(C(=O)O)=CO[C@@H](O[C@@H]3O[C@H](CO)[C@@H](O)[C@H](O)[C@H]3O)[C@H]12 | inactive |  |
| Cc1ccc(Sc2cncc3sc(C(N)=O)cc23)cc1 |  | inactive |
